Drawing on PubChem BioAssay AID540335 (Broad Institute, 2011), this text covers outcome for 30 compounds.

The campaign covered roughly 1,300 compounds. About 270 (21%) were called active.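 Rule for the calls: active = dose-dependent rise or fall in viability, either side of zero, with half-maximal concentration at or below a set limit; inconclusive = flat curve at 30 to 70% viability loss, or poor fit; inactive = flat within 30% either way, or potency beyond limit.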 Only a sample is shown. Entries with a potency or affinity are not part of this list.

This test in a line: A375 melanoma cell viability reduction, dose response, counter-screen for MITF modulator project, cherry-pick samples, set 2 (AID 540335).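 Note: A375 human melanoma cells which do not depend on MITF.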 To be noted: CellTiter-Glo ATP luminescence, 24 h; series mostly up to 35 µM. A general note: The purpose of a counterscreen is to sort out artefacts and off-target activity.
As for `COc1ccc(C(NC(C)=O)c2ccc3cccnc3c2O)c(OC)c1` (stereo not given), the call was inactive.

For `COc1cc(OC)cc(C(=O)Nc2ccc3c(c2)OCCO3)c1`, the compound was called inactive.

As to `COc1cccc(NC(=O)Nc2cccc(C(=O)O)c2)c1`, the outcome was inactive.

As to `COC(=O)CCS(=O)(=O)c1nc(-c2ccccc2)cc(C(F)(F)F)n1`, the call was inactive.

`Cc1nc(C)c(C(=O)N/N=C/c2cc(Br)ccc2O)s1`: the call was inactive.

Turning to `O=C(N/N=C/c1cccc2cccnc12)c1ccccc1O`, the compound was called inactive.

Turning to `Cc1ccc(C#CC[N+]2(CC#Cc3ccc(C)cc3)CCCCC2)cc1`, the call was inactive.

Take `O=C(Nc1nc(-c2ccccn2)cs1)c1ccc([N+](=O)[O-])o1`: the compound was called inactive.

As to `CS(=O)(=O)N1CCN(c2ccc(NC(=O)c3ccc([N+](=O)[O-])o3)cc2)CC1`, the outcome was inactive.

For the compound `Cc1cccc(NC(=O)c2ccc([N+](=O)[O-])o2)c1C`, the call was inactive.

In the case of `COc1cc(/C=N/N=C(N)N)ccc1OCc1ccc(Cl)cc1`, the call was inactive.

Regarding `Cc1cc(NC(=O)c2ccc([N+](=O)[O-])o2)ccc1NC(=O)c1ccco1`, the compound was classed as inactive.

Consider `COc1ccccc1NS(=O)(=O)c1cc(NC(=O)c2ccc(Cl)nc2)ccc1Cl`, for which the result was inactive.

In the case of `CCCCNc1nc(=S)n(-c2ccccc2)c(C)c1C(C)=O`, the compound was classed as inactive.

Take `CC(=O)Nc1ccc(-c2nc3ccccc3o2)cc1`: the outcome was inactive.

`CC(=O)Nc1ccc2c(c1)ncn2-c1ccccc1`: the compound was classed as inactive.

Turning to `Cn1nc([N+](=O)[O-])nc1S(C)(=O)=O`, the result was inactive.

`CS(=O)(=O)c1ncc(Cl)c(C(=O)Nc2ccc(N3CCOCC3)cc2)n1`: the compound was classed as inactive.

Consider `O=C(c1ccc(S(=O)(=O)Cc2ccccc2Cl)c([N+](=O)[O-])c1)N1CCN(c2ccccn2)CC1`, for which the result was inactive.

For `O=C(Cc1ccc2c(c1)OCO2)NN=Cc1ccc([N+](=O)[O-])o1`, the compound was classed as inactive.

For `Cn1nnnc1Sc1ncnc2scc(-c3cccs3)c12`, the call was inactive.

With `O=C(NC1CCCC(C(F)(F)F)C1)c1ccc([N+](=O)[O-])o1` (stereo not given), the compound was classed as inactive.

On to `CCCN1CCC(NCc2cn(C)nc2-c2ccc(Oc3ccccc3)cc2)CC1`, for which the outcome was inactive.

Take `CC(O)CNC(=O)C1CCN(Cc2ccc(OCc3ccccc3)cc2)CC1` (stereo not given): the compound was classed as inactive.

On to `O=C(O)c1ccc(N/N=C/c2ccc3nccnc3c2)cc1`, for which the outcome was inactive.

On to `CCOCCCNC(=O)/C(C#N)=C/c1ccc([N+](=O)[O-])o1`, for which the call was inactive.

Take `Cc1ccc(-c2nc(C(=O)NCCCN(C)C)cc3c2[nH]c2ccccc23)cc1`: the compound was classed as inactive.

For `CN(C)CCCNC(=O)/C(=C\c1ccc(-c2ccc(Br)cc2)o1)NC(=O)c1ccccc1`, the call was inactive.

As to `Cc1ccc(C(=O)N/C(=C\c2ccc(-c3ccccc3[N+](=O)[O-])o2)C(=O)NCCN(C)C)cc1`, the compound was classed as inactive.

Take `CCN(CC)CCC(=O)N1C/C(=C/c2ccccc2)C(=O)/C(=C\c2ccccc2)C1`: the compound was called inactive.
